Among all 1,300 compounds or so, about 40 (3%) were called active. For the sample, actives were picked, then their nearest neighbours and some compounds at random. Unmarked numbers belong to inactive results. No stated cut-off is given here; in the data, active means inhibition above about 30%; inactive means the rest.

fMet-Leu-Phe receptor (Homo sapiens), sequence (P21462 whole entry, looked up): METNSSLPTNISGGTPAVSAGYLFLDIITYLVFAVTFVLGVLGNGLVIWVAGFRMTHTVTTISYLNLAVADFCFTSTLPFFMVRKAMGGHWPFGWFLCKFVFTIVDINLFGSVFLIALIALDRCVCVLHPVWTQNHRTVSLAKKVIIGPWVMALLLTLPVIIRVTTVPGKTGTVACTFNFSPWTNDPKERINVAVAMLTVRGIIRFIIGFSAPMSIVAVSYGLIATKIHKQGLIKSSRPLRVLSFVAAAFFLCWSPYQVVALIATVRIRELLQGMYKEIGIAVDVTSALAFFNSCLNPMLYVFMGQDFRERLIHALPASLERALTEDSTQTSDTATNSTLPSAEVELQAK

This assay addresses fMet-Leu-Phe receptor (Homo sapiens) (UniProt P21462). Nature of the assay: human FPR1 ligand displacement screen – cell-based, flow cytometry, SAR analysis, primary screen (AID 722). Particulars: FPR-expressing cells, fluorescent ligand binding inhibition, hits give high values, concentration not given here.
As a reminder, the inhibition is the change of the read-out against control, counted positive when it falls. `CC(=O)C1=C(O)C(=O)N(CCc2c(C)[nH]c3ccccc23)C1c1cccc([N+](=O)[O-])c1` (configuration not stated): the inhibition was 9.3%.

As for `O=C(O)CCCN1C(=O)C(=O)/C(=C(/O)c2ccccc2)C1/C=C/c1ccccc1` (configuration not stated), the inhibition was 44.6% (active).

`Cc1onc(-c2c(Cl)cccc2Cl)c1C(=O)N1CCC(C)CC1`: the inhibition is 5.9%.

Consider `COc1ccc(/C(O)=C2\C(=O)C(=O)N(CCN3CCOCC3)C2c2ccc(Br)cc2)cc1` (configuration not stated), for which the inhibition was 2.9%.

As for `O=C(c1ccccc1F)N(Cc1ccco1)Cc1ccccc1F`, the inhibition was 9.3%.

With `Fc1cccc(-c2nn(CN3CCCCC3)c(=S)n2-c2ccccc2)c1`, the inhibition is 4.7%.

Turning to `COc1ccc(/C(O)=C2/C(=O)C(=O)N(CCCn3ccnc3)C2c2ccc(O)c(OC)c2)cc1` (configuration not stated), the inhibition was -11%.

Turning to `COc1ccccc1-c1c(C(F)(F)F)oc2cc(OC(=O)N3CCOCC3)ccc2c1=O`, the inhibition is 9.4%.

Consider `CCOC(=O)c1c(NC(=O)c2cccc(F)c2)sc2c1CCCC2`, for which the inhibition was -4%.

As to `O=C1C(=O)N(c2cccnc2)C(c2ccccc2[N+](=O)[O-])/C1=C(/O)c1ccccc1` (configuration not stated), the inhibition was -2.9%.

With `COC(=O)c1c(NC(=O)c2ccoc2C)sc(C)c1C`, the inhibition was 5.4%.

Consider `COC(=O)c1ccc(C2C(C(C)=O)=C(O)C(=O)N2c2ccc(OCC(=O)O)cc2)cc1` (configuration not stated), for which the inhibition was 2.2%.

For `COCCN1C(=O)C(O)=C(C(=O)c2cc3ccccc3o2)C1c1ccc(OCc2ccccc2)c(OC)c1` (configuration not stated), the inhibition is -2.2%.

Turning to `COc1cccc(C2/C(=C(/O)c3ccc(Cl)cc3)C(=O)C(=O)N2c2ccc(C)c(Br)c2)c1` (configuration not stated), the inhibition was 0.2%.

Regarding `COc1ccc(/C(O)=C2/C(=O)C(=O)N(c3ccc(C)c(Br)c3)C2c2ccc(O)cc2)cc1` (configuration not stated), the inhibition is -5.2%.

For `COC(=O)c1c(NC(=O)c2ccc(C)cc2)sc(C)c1C`, the inhibition is -13.3%.

Consider `CC(C)C(=O)N(Cc1ccco1)S(=O)(=O)c1cccc2cccnc12`, for which the inhibition is 82.2% (active).

`CCCC(=O)N(Cc1ccco1)S(=O)(=O)c1cccc2cccnc12`: the inhibition was 97.6% (active).

Consider `Cc1ccc(N2C(=O)CSC2c2ccc(C(C)C)cc2)cc1` (configuration not stated), for which the inhibition was -5.6%.

For `O=C(O)CCCN1C(=O)C(=O)/C(=C(/O)c2ccccc2)C1c1ccc(F)cc1` (configuration not stated), the inhibition is 5.5%.

For `CCOc1ccccc1C(=O)N(Cc1ccco1)Cc1ccco1`, the inhibition was -4.7%.

Regarding `COc1ccc(NC(=O)C(NC(=O)Cc2cccs2)c2ccccc2)cc1` (configuration not stated), the inhibition is -2.6%.

For the molecule `CN1C(=O)C(=O)/C(=C(\O)c2ccc(Cl)cc2)C1c1ccc(Cl)cc1` (configuration not stated), the inhibition was -3.2%.

As to `O=C1C(=O)N(CCN2CCOCC2)C(c2cccc(Br)c2)/C1=C(\O)c1ccccc1` (configuration not stated), the inhibition was 1.8%.

Consider `COC(=O)c1sc(N2C(=O)C(O)=C(C(=O)c3cc4ccccc4o3)C2c2ccc(OC)cc2)nc1C` (configuration not stated), for which the inhibition was 3.6%.

Take `COc1ccc(/C(O)=C2/C(=O)C(=O)N(CCCn3ccnc3)C2c2cccc(OC)c2)cc1` (configuration not stated): the inhibition was -6.1%.

Take `COc1ccc(Oc2c(C(F)(F)F)oc3cc(OC(=O)c4c(OC)cccc4OC)ccc3c2=O)cc1`: the inhibition is 2.9%.

As for `CCOC(=O)c1c(NC(=O)c2cc3ccccc3o2)sc2c1CCC(C)C2` (configuration not stated), the inhibition is -1.7%.

Consider `COc1ccc(C2/C(=C(\O)c3ccccc3)C(=O)C(=O)N2c2cccc(Cl)c2)c(OC)c1` (configuration not stated), for which the inhibition is 47.6% (active).

For `COc1cccc(C(=O)N(Cc2ccco2)Cc2ccccc2F)c1`, the inhibition was -2.3%.

`COc1ccc(Cl)cc1N1C(=O)CSC1c1ccccc1F` (configuration not stated): the inhibition is 4.1%.

Consider `CCOC(=O)c1c(NC(=O)c2ccco2)sc2c1CCC(C)C2` (configuration not stated), for which the inhibition is -0.4%.

As for `Cc1ccc(C)c(NC(=O)Cn2c(-c3nonc3N)nc3ccccc32)c1`, the inhibition was 5.3%.

As for `COc1ccccc1-c1c(C(F)(F)F)oc2cc(OC(=O)c3ccccc3C)ccc2c1=O`, the inhibition was 2.7%.

Turning to `CCCCN(Cc1ccco1)C(=O)c1noc2c1CCCCC2`, the inhibition was 0.1%.

`COc1cc(C2C(C(C)=O)=C(O)C(=O)N2c2ccc(Br)cc2)ccc1O` (configuration not stated): the inhibition is 35.8% (active).

With `COc1cccc(C2C(C(=O)c3cc4ccccc4o3)=C(O)C(=O)N2CCCN(C)C)c1` (configuration not stated), the inhibition is -4.2%.

Regarding `CCOc1ccc(C2/C(=C(/O)c3ccc(Cl)cc3)C(=O)C(=O)N2c2ccc(C)c(Br)c2)cc1` (configuration not stated), the inhibition was -0.6%.

Turning to `Cc1cccc(N2C(=O)C(=O)/C(=C(/O)c3ccccc3)C2c2cccc(F)c2)c1` (configuration not stated), the inhibition is 4.1%.

As to `COc1ccc(C2C(C(=O)c3ccco3)=C(O)C(=O)N2CCN2CCOCC2)c(OC)c1` (configuration not stated), the inhibition was 49.5% (active).

Regarding `O=C(C1=C(O)C(=O)N(CCCn2ccnc2)C1c1cccnc1)c1ccco1` (configuration not stated), the inhibition was 33.2% (active).

As to `O=C1C(=O)N(Cc2cccnc2)C(c2ccccc2Cl)/C1=C(\O)c1ccccc1` (configuration not stated), the inhibition was 1.8%.

With `COc1cccc(C2/C(=C(\O)c3ccc(F)cc3)C(=O)C(=O)N2Cc2cccnc2)c1` (configuration not stated), the inhibition was 1%.

Regarding `CCN1CCC2(CC1)N=C(c1ccccc1)C(=S)N2C(=O)c1ccccc1`, the inhibition was 2.1%.

For the molecule `COc1cc(C)c2c(=O)c(Oc3ccccc3)c(C(F)(F)F)oc2c1`, the inhibition is 4.2%.

Regarding `O=C(C1=C(O)C(=O)N(CCCN2CCOCC2)C1c1ccco1)c1ccco1` (configuration not stated), the inhibition was -4.4%.

Take `COC(=O)c1ccccc1NC(=O)NC1CCCCC1`: the inhibition is -4.1%.

For the molecule `CC(C)(C)c1ccc(C2/C(=C(\O)c3ccccc3)C(=O)C(=O)N2Cc2cccnc2)cc1` (configuration not stated), the inhibition is -8.3%.

For the molecule `COc1ccc(-c2c(C)[nH]n3c(=O)c4c(nc23)CCCC4)cc1`, the inhibition is 73% (active).

On to `COc1cc(C2C(C(=O)c3cc4ccccc4o3)=C(O)C(=O)N2c2nnc(C)s2)ccc1O` (configuration not stated), for which the inhibition was -5.6%.

On to `Cc1cccc(C(=O)N(C(=O)c2cccc(C)c2)c2ncccn2)c1`, for which the inhibition is -8.2%.

With `Cc1sc2c(c1C)c(=O)n(Cc1ccccc1)c(=O)n2Cc1ccccc1F`, the inhibition was 38.5% (active).

As to `CCOC(=O)c1c(NC(=O)c2ccc(Cl)cc2)sc(C)c1C`, the inhibition is -1%.

As for `CC(C)c1ccc(C2/C(=C(\O)c3ccc(F)cc3)C(=O)C(=O)N2CCCN2CCOCC2)cc1` (configuration not stated), the inhibition was -6%.

Consider `CCc1cc2c(=O)c(-c3nc4ccccc4n3C)c(C)oc2c(CN2CCCCC2)c1O`, for which the inhibition is -12.9%.

For the molecule `O=C1CC(c2cccc(Cl)c2)C2=C(CC(c3cccs3)CC2=O)N1` (configuration not stated), the inhibition is 10.4%.

Regarding `COc1cccc(OC)c1C(=O)Oc1ccc2c(=O)c(-c3ccc(Cl)cc3)c(C(F)(F)F)oc2c1`, the inhibition is 4.7%.

Values taken from PubChem BioAssay AID722 (NMMLSC, 2007).
